# Assay results as given in the supplement of paper PMC8975748.
# Counter-ions that a name gives are not always drawn.
# Tested on: Saccharomyces cerevisiae BY4741 SeMeCo community
# Test: z-score of subpopulation abundance vs DMSO median, subpopulation auxotrophic for HL; higher = larger share of this subpopulation than in DMSO controls
# Settings: 10 µM; 24 h; SM minimal medium; subpopulation (auxotrophy): HL
# Method: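 Fluorescent four-plasmid SeMeCo (self-establishing metabolically cooperating S. cerevisiae BY4741 community; plasmids pH-mRuby2, pL-mWasabi, pU-eCFP, pM-TagRFP657) was grown 24 h in minimal SM medium with each Selleck FDA-approved drug at 10 µM in 384-well plates. Cells were fixed and imaged by high-content confocal microscopy. For each auxotrophic subpopulation (and the prototroph), a z-score gives the deviation from the DMSO vehicle-control population median.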
row,SMILES,z-score of subpopulation abundance
1,CCCSc1ccc2[nH]c(NC(=O)OC)nc2c1 [Albendazole],-0.39
2,COCCCC/C(=N\OCCN)c1ccc(C(F)(F)F)cc1 [Fluvoxamine maleate],-0.26
3,C#C[C@]1(O)CC[C@H]2[C@@H]3CCc4cc(O)ccc4[C@H]3CC[C@@]21C [Ethinyl Estradiol],-0.69
4,CC[C@H]1OC(=O)[C@H](C)[C@@H](O[C@H]2C[C@@](C)(OC)[C@@H](O)[C@H](C)O2)[C@H](C)[C@@H](O[C@@H]2O[C@H](C)C[C@H](N(C)C)[C@H]2O)[C@](C)(O)C[C@@H](C)C(=O)[C@H](C)[C@@H](O)[C@]1(C)O [Erythromycin],2.42
5,CN1CCN(CC(=O)N2c3ccccc3C(=O)Nc3cccnc32)CC1 [Pirenzepine dihydrochloride],-0.63
6,C#C[C@]1(O)CC[C@H]2[C@@H]3CCC4=CC(=O)CC[C@@H]4[C@H]3C(=C)C[C@@]21CC [Etonogestrel],-0.29
7,O=C1CCc2cc(OCCCCc3nnnn3C3CCCCC3)ccc2N1 [Cilostazol],-0.05
8,O=C(O)c1cc(O)c2c(c1)[C@H]([C@H]1c3cc(C(=O)O)cc(O)c3C(=O)c3c(O[C@@H]4O[C@H](CO)[C@@H](O)[C@H](O)[C@H]4O)cccc31)c1cccc(O[C@@H]3O[C@H](CO)[C@@H](O)[C@H](O)[C@H]3O)c1C2=O [Sennoside A],0.29
9,CCN(CC)CCOC(=O)c1ccc(N)cc1 [Procaine HCl],-0.7
10,COC(=O)C1=C(C)NC(C)=C(C(=O)OC(C)C)C1c1cccc2nonc12 (stereo not given) [Isradipine],-0.52
11,CC1(C)S[C@@H]2[C@H](NC(=O)[C@H](N)c3ccc(O)cc3)C(=O)N2[C@H]1C(=O)O [Amoxicillin],-0.54
12,CC1(C)S[C@@H]2[C@H](NC(=O)[C@H](N)c3ccccc3)C(=O)N2[C@H]1C(=O)OCOC(=O)[C@@H]1N2C(=O)C[C@H]2S(=O)(=O)C1(C)C [Sultamicillin],2.28
13,N#C/C(=C1/SC[C@@H](c2ccc(Cl)cc2Cl)S1)n1ccnc1 [Luliconazole],4.75
14,CC(N)C12CC3CC(CC(C3)C1)C2 (stereo not given) [Rimantadine],-0.19
15,Nc1cc(C(Cl)=C(Cl)Cl)c(S(N)(=O)=O)cc1S(N)(=O)=O [Clorsulon],0.48
16,CCOc1cc(N)c(Cl)cc1C(=O)NCC1CN(Cc2ccc(F)cc2)CCO1 (stereo not given) [Mosapride],-0.5
17,N=C(N)NC(=O)c1nc(Cl)c(N)nc1N [Amiloride HCl dihydrate],0.71
18,O=c1[nH]c(=O)n([C@H]2C[C@H](O)[C@@H](CO)O2)cc1/C=C/Br [Brivudine],-1.84
19,CC(NCCC(c1ccccc1)c1ccccc1)c1ccccc1 (stereo not given) [Fendiline hydrochloride],-0.41
20,CO/N=C(\C(=O)N[C@@H]1C(=O)N2C(C(=O)[O-])=C(C[N+]3(C)CCCC3)CS[C@H]12)c1csc(N)n1 [Cefepime Dihydrochloride Monohydrate],0.83

row,SMILES,z-score of subpopulation abundance
1,CCCCCCCCCCCCCCCC[N+](C)(C)C [Cetrimonium Bromide (CTAB)],10.9
2,CCCCc1oc2ccc(NS(C)(=O)=O)cc2c1C(=O)c1ccc(OCCCN(CCCC)CCCC)cc1 [Dronedarone HCl],1.2
3,CN1C2CCCC1CC(NC(=O)c1nn(C)c3ccccc13)C2 (stereo not given) [Granisetron],-1.17
4,"CO[C@H]1C[C@@H]2CC[C@@H](C)[C@@](O)(O2)C(=O)C(=O)N2CCCC[C@H]2C(=O)O[C@H]([C@H](C)C[C@@H]2CC[C@@H](OP(C)(C)=O)[C@H](OC)C2)CC(=O)[C@H](C)/C=C(\C)[C@@H](O)[C@@H](OC)C(=O)[C@H](C)C[C@H](C)/C=C/C=C/C=C/1C [Ridaforolimus (Deforolimus, MK-8669)]",13.8
5,COc1cc2c(cc1OC)C(=O)C(CC1CCN(Cc3ccccc3)CC1)C2 (stereo not given) [Donepezil HCl],-0.23
6,COc1ccc2[nH]c([S@@+]([O-])Cc3ncc(C)c(OC)c3C)nc2c1 [NEXIUM (esomeprazole magnesium)],1.91
7,O=c1cc(-c2ccc(O)c(O)c2)oc2cc(O)cc(O)c12 [Luteolin],0.22
8,CC(=O)NC[C@H]1CN(c2ccc(N3CCOCC3)c(F)c2)C(=O)O1 [Linezolid],-0.58
9,CCN(CC)CCOCCOC(=O)C1(c2ccccc2)CCCC1 [Pentoxyverine Citrate],-0.72
10,COC(=O)C1=C(C)NC(C)=C(C(=O)OC(C)(C)CN(C)CCC(c2ccccc2)c2ccccc2)C1c1cccc([N+](=O)[O-])c1 (stereo not given) [Lercanidipine hydrochloride],1.84
11,O=C(O)CCc1nc(-c2ccccc2)c(-c2ccccc2)o1 [Oxaprozin],-0.56
12,CC1(C)S[C@@H]2[C@H](NC(=O)[C@H](NC(=O)N3CCNC3=O)c3ccccc3)C(=O)N2[C@H]1C(=O)O [Azlocillin sodium salt],0.33
13,CNCCC(Oc1ccc(C(F)(F)F)cc1)c1ccccc1 (stereo not given) [Fluoxetine HCl],-0.68
14,Clc1ccccc1C(c1ccccc1)(c1ccccc1)n1ccnc1 [Clotrimazole],3.58
15,CCN1CCCC1CNC(=O)c1cc(S(N)(=O)=O)ccc1OC (stereo not given) [Sulpiride],-0.63
16,c1ccc2[nH]c(-c3cscn3)nc2c1 [Thiabendazole],-0.01
17,COc1ncnc(NS(=O)(=O)c2ccc(N)cc2)c1OC [Sulfadoxine],0.34
18,Cc1ccsc1/C=C/C1=NCCCN1C [Morantel tartrate],-0.87
19,CN(C)C(=O)COC(=O)Cc1ccc(OC(=O)c2ccc(NC(=N)N)cc2)cc1 [Camostat Mesilate],-0.35
20,CC1=C(C(=O)O)N2C(=O)[C@@H](NC(=O)[C@H](N)C3=CCC=CC3)[C@H]2SC1 [Cefradine],0.06
